Experimental data as given in PubChem BioAssay.
Measured potencies and affinities stand elsewhere. Inconclusive results are not listed. The source made the active and inactive calls.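 How the source made its calls, unless noted: active means a dose-response fit showing signal loss, with half-maximal concentration no higher than twice the top tested dose; inconclusive means flat fit between 30% and 70% signal loss, or poor fit; inactive means the rest.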

Tests used:
[1] = C. neoformans lysis by adenylate kinase leakage – AK release luminescence, cherry-picks, dose response (AID 687000;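 active means fitted dose curve reaches 40% lysis signal rise at or below the highest valid concentration tested for that sample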;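 further: luminescent detection of adenylate kinase leaking from lysed yeast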)
[2] = viability loss in HepG2 hepatoma cells – cell-based, cherry-picks, set 2, cytotoxicity control, dose response (AID 687002)
[3] = viability loss in HeLa cells – cell-based, ATP luminescence, cherry-pick samples, cytotoxicity control, dose response (AID 687004;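 active means a fitted half-maximal concentration no higher than twice the top valid tested dose, with signal falling as cells die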)
[4] = toxicity toward HepG2 liver cells – cell-based, plate reader, cherry-pick, antagonist series, cytotoxicity control, dose response (AID 743416; call rule not given here)
[5] = PAX8 transcriptional activity inhibition in RMG-I – RMG-I cells, luciferase, cherry-pick, dose response (AID 687027;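 active means every replicate test run called active, with the signal dropping as expected and potency within twice the top valid dose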)
[6] = RMG-1 ovarian cancer cell viability loss – cherry-pick, dose response (AID 687029;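 active means signal drop whose fitted half-maximal concentration is at most twice the top valid dose, in every test run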;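 further: cells exposed to compound for 96 hours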)
[7] = IOSE-T80 viability loss, PAX8-independent line – cell-based, cherry-pick, selectivity assay for PAX8 inhibitor project, dose response (AID 687032;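 active means fitted half-maximal concentration for viability loss no higher than twice the top valid dose, in every repeat run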;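 further: cells exposed to compound for 96 h before reading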)
[8] = CMV-driven luciferase expression suppression in HEK293 – cell-based, luminescence, dry powder, counter-screen for Pax8 inhibitor project, dose response (AID 743020;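 active means signal-lowering compounds whose fitted half-maximal concentration is at or below twice the top tested dose in every run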;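 further: HEK293 cells stably expressing the CMV luciferase reporter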)
[9] = general cell-killing toxicity readout – plate reader, dry powder samples, cytotoxicity control for PAX8 inhibitor project, dose response (AID 743021; call rule not given here)

Measured: outcome

CO[C@H]1CN(C)C(=O)c2ccc(NC(=O)NC(C)C)cc2OC[C@@H](C)NC[C@H]1C
inactive: [1] | [2] | [3]

CCC(=O)N1CCC1(C)C(=O)Nc1ccc(C)c(C)c1 (stereo not drawn)
inactive: [1] | [2] | [3]

Cc1ccc(NC(=O)C2(N3CCC3=O)CCCCC2)cc1
inactive: [1] | [2] | [3]

O=C(CSc1ncnc2c1cnn2-c1ccc(F)cc1)NCc1ccc2c(c1)OCO2
inactive: [1] | [2] | [3]

CCC(=O)Nc1ccc2c(c1)C(=O)N(C)C[C@H](OC)[C@@H](C)CN[C@H](C)CO2
inactive: [1] | [2] | [3]

O=C(NC(=S)Nc1ccccc1N1CCOCC1)c1ccccc1F
inactive: [1] | [2] | [3]

CCN(C(=O)CSc1ncnc2c1cnn2-c1ccccc1)C1CCS(=O)(=O)C1 (stereo not drawn)
inactive: [1] | [2] | [3]

CC(=O)c1ccc(N2CCN(C(=O)Cc3cccs3)CC2)cc1
inactive: [1] | [2] | [3]

CC(=O)N1[C@H](CO)[C@H](c2ccc(-c3ccccc3)cc2)[C@@H]1CNC(=O)C1CC1
inactive: [1] | [2] | [3]

C[C@H]1CN([C@@H](C)CO)S(=O)(=O)c2ccc(Br)cc2O[C@H]1CN(C)S(=O)(=O)c1ccccc1F
inactive: [1] | [2] | [3]

CC(=O)c1cccc(NC(=S)NC2CCCCCCC2)c1
inactive: [1] | [2] | [3]

C[C@H](CO)N1C[C@H](C)[C@H](CN(C)S(=O)(=O)c2cn(C)cn2)Oc2ncc(/C=C/c3ccccc3)cc2C1=O
inactive: [1] | [2] | [3]

COc1cccc(S(=O)(=O)Nc2ccc3c(c2)OC[C@@H](C)NC[C@H](C)[C@@H](OC)CN(C)C3=O)c1
inactive: [1] | [2] | [3]

C[C@H]1CN([C@@H](C)CO)C(=O)Cc2cc(NC(=O)C3CC3)ccc2O[C@@H]1CN(C)C(=O)Nc1cccc2ccccc12
inactive: [1] | [2] | [3]

O=C(CSc1ncnc2c1cnn2-c1ccccc1)NCC1CCCO1 (stereo not drawn)
inactive: [1] | [2] | [3]

COC(=O)C1=C(C)N(C)C(=S)N(C)C1c1ccc(OC)cc1 (stereo not drawn)
inactive: [1] | [2] | [3]

CCCNC(=O)[C@H]1[C@H](CO)[C@H]2Cn3c(cccc3=O)[C@@H]1N2C(=O)Nc1cc(F)ccc1F
inactive: [1] | [2] | [3]

N#C[C@H]1[C@@H](c2ccccc2)[C@@H](CO)N1C(=O)Cc1ccccc1
inactive: [1] | [2] | [3]

C[C@H](CO)N1C[C@H](C)[C@H](CN(C)Cc2ccc(Cl)c(Cl)c2)Oc2c(NC(=O)Nc3ccccc3)cccc2C1=O
inactive: [1] | [2] | [3]

COc1ccc(CN(C)C[C@@H]2OCCCC[C@@H](C)Oc3ccc(NC(=O)c4ccccc4)cc3C(=O)N([C@H](C)CO)C[C@@H]2C)cc1
inactive: [1] | [2] | [3]

CCCn1c(=S)[nH]c2cc(Cl)ccc21
inactive: [1] | [2] | [3]

Cc1noc(C)c1NC(=O)N(C)C[C@H]1Oc2ccc(N(C)C)cc2C(=O)N([C@H](C)CO)C[C@@H]1C
inactive: [1] | [2] | [3]

Cc1cc(OCC(=O)N(C)Cc2ccccc2)cc(C)c1Cl
inactive: [1] | [2] | [3]

CC(C)COc1ccc(CNC(=S)NCc2ccccc2)cc1
inactive: [1] | [2] | [3]

CCCC(=O)N1CCC1(C)C(=O)Nc1cc(C)ccc1C (stereo not drawn)
inactive: [1] | [2] | [3]

Cc1ccc(C(=O)Nc2ccc3ncccc3c2)cc1
inactive: [1] | [2] | [4]

O=C(C[C@H]1CC[C@H]2[C@@H](COC[C@H](O)CN2C(=O)Nc2ccc3c(c2)OCO3)O1)N1CCN(c2ccccc2)CC1
inactive: [1] | [2] | [3]

O=C(NC(=S)Nc1ccc(N2CCOCC2)cc1)c1cccc([N+](=O)[O-])c1
inactive: [1] | [2] | [3]

Cc1ccccc1NC(=O)C1CCC(=O)N1 (stereo not drawn)
inactive: [1] | [2] | [3]

O=C(c1cccc(F)c1)N1C[C@H]2[C@@H](c3ccccc31)[C@@H](CO)N2Cc1cocn1
inactive: [1] | [2] | [3]

CCCC(=O)Nc1ccc2c(c1)OC[C@H](C)N(Cc1ccccn1)C[C@H](C)[C@H](OC)CN(C)C2=O
inactive: [1] | [2] | [3]

COc1ccc(NC(=O)c2cn(C)c(=O)c3cc(OC)c(OC)cc23)c(OC)c1
inactive: [1] | [2] | [3]

O=C(CSc1ncnc2c1cnn2-c1ccc(F)cc1)NCC1CCCO1 (stereo not drawn)
inactive: [1] | [2] | [3]

C[C@H](CO)N1C[C@H](C)[C@H](CN(C)Cc2ccccc2F)Oc2cc(C3=CCCC3)ccc2S1(=O)=O
inactive: [1] | [3]

COc1ccc(CN(C)C[C@H]2Oc3ccc(NS(C)(=O)=O)cc3CC(=O)N([C@@H](C)CO)C[C@H]2C)cc1
inactive: [1] | [2] | [3]

Cc1ccc(C2CCN(C(=S)NC3CCCCC3)C2)cc1 (stereo not drawn)
inactive: [1] | [2] | [3]

Cc1ccc(S(=O)(=O)N(C)C[C@H]2Oc3c(cccc3N(C)C)C(=O)N([C@@H](C)CO)C[C@H]2C)cc1
inactive: [1] | [2] | [3]

COC(=O)C1=C(C)N(CC(C)C)C(=S)NC1c1ccc(-c2ccccc2)cc1 (stereo not drawn)
inactive: [2]

O=C(c1cccs1)N1CCN(c2nc3ccccc3s2)CC1
inactive: [1] | [2] | [3]

Cc1c(Cl)cccc1NC(=O)C1NC(=O)CC1c1ccccc1 (stereo not drawn)
inactive: [1] | [2] | [3]

Cc1cccc(-c2ccc([C@@H]3[C@@H](CO)N4CCCCN(S(=O)(=O)c5ccccc5C)C[C@@H]34)cc2)c1
inactive: [1] | [2] | [3]

CCN1C(=S)N[C@@H](c2cccc(F)c2)C(C(=O)OC)=C1C
inactive: [1] | [2] | [3]

CCOc1ccc(C(=O)NC(=S)Nc2ccccc2N2CCCCC2)cc1[N+](=O)[O-]
inactive: [1] | [2] | [3]

C[C@@H]1CN([C@H](C)CO)C(=O)c2cc(NS(=O)(=O)c3cn(C)cn3)ccc2O[C@@H](C)CCCCO[C@H]1CN(C)C
inactive: [1] | [2] | [3]

O=C(C[C@@H]1C=C[C@@H](NC(=O)Nc2cc(F)ccc2F)[C@H](CO)O1)NCCCN1CCOCC1
inactive: [1] | [2] | [3]

Cc1c(C(=O)NC(=S)Nc2ccc(N3CCOCC3)cc2)cccc1[N+](=O)[O-]
inactive: [1] | [2] | [3]

CC(C)N1C(=O)C2(OCCCO2)c2cc(Br)ccc21
inactive: [1] | [2] | [3]

O=C(C[C@@H]1CC[C@@H]2[C@H](COC[C@@H](O)CN2C(=O)Nc2ccc(Cl)cc2)O1)NC1Cc2ccccc2C1
inactive: [1] | [2] | [3]

Cc1ccc(S(=O)(=O)N2CC[C@@H]3[C@H](CO)Nc4ccc(-c5ccccc5F)cc4[C@@H]32)cc1
inactive: [1] | [2] | [3]

COCCNC(=O)C[C@H]1C=C[C@H](NS(=O)(=O)c2ccc(C)cc2)[C@@H](CO)O1
inactive: [1] | [2] | [3]

CC(C)CC#Cc1cnc2c(c1)C(=O)N([C@@H](C)CO)C[C@@H](C)[C@@H](CN(C)C(=O)c1cccc(F)c1)O2
inactive: [1] | [2] | [3]

O=C(NC(=S)Nc1ccccc1N1CCOCC1)c1ccc(Br)cc1
inactive: [2] | [3]

O=C(NC1CCCCC1)C(c1ccc(F)cc1)N(Cc1ccco1)C(=O)CN1C(=O)c2ccccc2S1(=O)=O (stereo not drawn)
inactive: [5] | [6] | [7] | [8] | [9]

COc1ccc(CN2C(=O)C(CC(=O)NCCCCc3ccccc3)CC(C(=O)N3CCOCC3)=C2C)cc1 (stereo not drawn)
inactive: [5] | [6] | [7] | [8] | [9]

Cc1c(Cl)cccc1NC(=S)NCCc1ccc(Cl)cc1
inactive: [2] | [3]

Cc1ccccc1Cn1cnc2ccccc2c1=O
inactive: [5] | [6] | [7] | [8] | [9]

Cc1ccc(NC(=S)N(CCCN2CCOCC2)Cc2ccccn2)cc1
inactive: [5] | [6] | [7] | [8]

CCOc1ccc(C(=O)Nc2ccc(Cc3ccncc3)cc2)cc1Br
inactive: [5] | [6] | [7] | [8] | [9]

CCOc1ccc2c(CC)cc(=O)oc2c1OCC
inactive: [5] | [6] | [7] | [8] | [9]
